This passage reports growth results from PubChem BioAssay (NCI).

Molecules are shown by their SMILES. About 83,000 compounds went through this panel and 20% of them were active in at least one assay; those are over-represented in the sample as a whole.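 Values shown are percent growth following 48 h exposure of cells in 96-well plates to a single concentration of compound; below 10 was considered active.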 A number with no mark means an inactive call. The source made the active and inactive calls.

Some test systems named below: NCI-H23 lung; NCI-H226 lung; NCI-H322M lung; HOP-62 NSCLC; NCI-H460 lung; HOP-92 NSCLC; NCI-H522 lung; A549/ATCC NSCLC; 786-0 renal; COLO 205 colon; DU-145 prostate; K-562 leukemia; MALME-3M melanoma; MDA-MB-231 breast; RXF 393 renal; SF-268 CNS; SF-295 CNS; SF-539 CNS; UACC-257 melanoma; M14 melanoma.
Experiment in all cases: NCI-60 one-dose screen, 48 h (100 = growth as untreated, 0 = no growth, -100 = all killed)
What all share (details): 10 µM unless noted

For `Cc1ccc(S(=O)(=O)NC(=O)n2cc(-c3ccncc3)c(-c3ccc(Cl)c(O)c3)n2)cc1`, the growth in the test with NCI-H23 lung is 108%; with NCI-H226 lung, 98.6%; in the test with NCI-H322M lung, 111%; in the test on HOP-62 NSCLC it was 116%; with NCI-H460 lung it was 111%; in the test with HOP-92 NSCLC, 99%. The growth in the test with NCI-H522 lung was 91.3%; in the test with A549/ATCC NSCLC it was 99.6%; in the test with 786-0 renal, 95.4%; in the test with COLO 205 colon it was 113%; in the test on DU-145 prostate it was 132%; in the test on K-562 leukemia it was 98.9%. Moreover, the growth in the test on MALME-3M melanoma is 65%; in the test on MDA-MB-231 breast, 89.8%; with RXF 393 renal it was 114%; with SF-268 CNS it was 117%; in the test on SF-295 CNS, 109%; with SF-539 CNS, 92.1%. Besides, the values for the growth with UACC-257 melanoma and with M14 melanoma were 99.4% and 51.2%, respectively.
On to `COc1ccc2c(c1)C(c1cc(OC)c3c(c1)OCO3)C1=C(COC1=O)N2` (stereo not given), for which the growth is 38.2% in the test on NCI-H23 lung; 27.5% with NCI-H226 lung; 51.4% in the test with NCI-H322M lung; 36.5% with HOP-62 NSCLC; 6.63% (active) with NCI-H460 lung; 26.9% with HOP-92 NSCLC. Also, the growth with NCI-H522 lung was -38.5% (active); in the test with A549/ATCC NSCLC, 14.7%; in the test on 786-0 renal, 29.5%; in the test with COLO 205 colon, -22.6% (active); in the test on DU-145 prostate it was 3.41% (active); with K-562 leukemia, 12%. The growth is 54.2% in the test on MALME-3M melanoma; 24.4% in the test on MDA-MB-231 breast; -8.85% (active) in the test with RXF 393 renal; 32.2% with SF-268 CNS; 1.56% (active) in the test with SF-295 CNS; 5.62% (active) in the test on SF-539 CNS. Further, the growth in the test on UACC-257 melanoma was 66.1%; with M14 melanoma it was 5.65% (active).
Turning to `O=C([O][Sn]([O]C(=O)c1ccccn1)([c]1ccccc1)[c]1ccccc1)c1ccccn1`, the growth with NCI-H23 lung was 55.2%; with NCI-H226 lung, 65.5%; in the test on NCI-H322M lung, 123%; in the test on HOP-62 NSCLC it was 98.9%; in the test on NCI-H460 lung, 107%; in the test on HOP-92 NSCLC, 74.5%. For the same molecule, the growth was -68.7% (active) in the test with NCI-H522 lung; 103% with A549/ATCC NSCLC; 96.2% with 786-0 renal; 77.4% with COLO 205 colon; 92.3% with DU-145 prostate; 24% with K-562 leukemia. Also, the growth with MALME-3M melanoma is 86.4%; with MDA-MB-231 breast, 87.4%; in the test with RXF 393 renal it was 41.7%; with SF-268 CNS it was 83.5%; in the test with SF-295 CNS, 127%; in the test with SF-539 CNS, 97.4%. Moreover, the growth is 73.9% in the test on UACC-257 melanoma and 85.8% in the test with M14 melanoma.
Turning to `CCOC(=O)/C(C#N)=C1/C(=O)Nc2ccccc21`, the growth in the test on NCI-H23 lung is 108%; in the test with NCI-H226 lung, 116%; with NCI-H322M lung it was 127%; in the test with HOP-62 NSCLC, 104%; in the test with NCI-H460 lung, 120%; in the test on HOP-92 NSCLC it was 110%. The growth in the test on NCI-H522 lung is 183%; with A549/ATCC NSCLC, 112%; with 786-0 renal it was 124%; in the test with COLO 205 colon, 118%; in the test on DU-145 prostate, 123%; with K-562 leukemia it was 132%. Besides, the growth in the test with MALME-3M melanoma is 108%; in the test on MDA-MB-231 breast, 116%; with RXF 393 renal it was 117%; with SF-268 CNS, 122%; in the test on SF-295 CNS it was 113%; with SF-539 CNS, 99.7%. For the same molecule, the growth in the test with UACC-257 melanoma is 123%; with M14 melanoma it was 94.6%.
Consider `C=C1C(=O)O[C@H]2[C@H]1CC/C(Cn1cc(CNC(=O)/C=C/c3c[nH]c4ccccc34)nn1)=C\CC[C@@]1(C)O[C@@H]21`, for which the growth was 100% with NCI-H23 lung; 92.5% in the test on NCI-H226 lung; 101% in the test on NCI-H322M lung; 104% in the test with HOP-62 NSCLC; 98.1% with NCI-H460 lung; 82.9% in the test with HOP-92 NSCLC. In addition, the growth in the test with NCI-H522 lung is 16.4%; with A549/ATCC NSCLC, 91.6%; in the test with 786-0 renal, 102%; in the test with COLO 205 colon, 67.9%; in the test on DU-145 prostate, 103%; in the test with K-562 leukemia it was 23.6%. For the same molecule, the growth with MALME-3M melanoma was 98%; in the test on MDA-MB-231 breast it was 99.7%; in the test with RXF 393 renal, 84%; with SF-268 CNS it was 93.5%; with SF-295 CNS, 93.3%; in the test on SF-539 CNS, 80.4%. For the same molecule, the growth was 74.9% in the test on UACC-257 melanoma and 84.3% in the test with M14 melanoma.
As to `NC1=NC(SCc2ccccc2CCl)c2ncn(Cc3ccccc3CCl)c2N1` (stereo not given), the growth in the test on NCI-H23 lung was 70.8%; with NCI-H226 lung, 60.2%; with NCI-H322M lung, 80.8%; in the test with HOP-62 NSCLC it was 74.5%; with NCI-H460 lung it was 80.7%; in the test with HOP-92 NSCLC it was 24%. The growth with NCI-H522 lung is -92% (active); in the test on A549/ATCC NSCLC, 80.3%; in the test on 786-0 renal it was 64.2%; in the test on COLO 205 colon it was 43.9%; in the test with DU-145 prostate it was 64%; with K-562 leukemia, 21.9%. Also, the growth in the test on MALME-3M melanoma is 19.4%; with MDA-MB-231 breast it was 47.5%; with RXF 393 renal, -4.55% (active); in the test on SF-268 CNS it was 54.9%; with SF-295 CNS, 101%; in the test on SF-539 CNS it was 69.4%. The figures for the growth in the test on UACC-257 melanoma and in the test with M14 melanoma were 42.5% and 40%, respectively.
As for `COc1ccc(/C=C2\Oc3cc(OCCCN4CCCC4)ccc3C2=O)cc1`, the growth in the test on NCI-H23 lung was 87.2%; in the test on NCI-H226 lung it was 93%; in the test with NCI-H322M lung, 93.1%; in the test with HOP-62 NSCLC it was 89.7%; in the test with NCI-H460 lung, 68.5%; in the test on HOP-92 NSCLC it was 82.2%. In addition, the growth in the test on NCI-H522 lung is 85.7%; in the test on A549/ATCC NSCLC it was 90.6%; with 786-0 renal, 93%; in the test with COLO 205 colon, 93.5%; with DU-145 prostate it was 95.4%; with K-562 leukemia it was -25% (active). The growth was 108% in the test on MALME-3M melanoma; 93.8% in the test with MDA-MB-231 breast; 78.9% with RXF 393 renal; 88.9% with SF-268 CNS; 98.7% in the test with SF-295 CNS; 79.7% with SF-539 CNS. For the same molecule, the growth is 101% with UACC-257 melanoma and 84.4% in the test on M14 melanoma.
Take `CCN(CC)CCCC(C)Nc1c2ccc(Cl)cc2nc2cc(OC)c(OC)cc12` (stereo not given): the growth in the test with NCI-H23 lung was 21%; in the test on NCI-H226 lung it was 32.3%; with NCI-H322M lung, 0.383% (active); in the test with HOP-62 NSCLC it was 32.3%; in the test with NCI-H460 lung it was -31.6% (active); in the test on HOP-92 NSCLC it was -9.58% (active). Moreover, the growth was 14.9% with NCI-H522 lung; 4.12% (active) in the test with A549/ATCC NSCLC; 38.6% in the test with 786-0 renal; -33.6% (active) with COLO 205 colon; 22.6% in the test with DU-145 prostate; -16.4% (active) with K-562 leukemia. Besides, the growth is -74.1% (active) with MALME-3M melanoma; -34.3% (active) in the test with MDA-MB-231 breast; -13.4% (active) in the test on RXF 393 renal; 33.9% in the test with SF-268 CNS; 44.5% with SF-295 CNS; -87.9% (active) in the test with SF-539 CNS. The growth in the test with UACC-257 melanoma was 46.9%; in the test with M14 melanoma, -73.7% (active).
